Bioassay records: PubChem, several laboratories
RecA intein inh – inhibitors of M. tuberculosis RecA intein splicing. 290,000 tested, 0.75% active. cell-free RecA intein splicing, fluorescence. P9WHJ3. AID 2221. inhibition, % (test concentration not listed); in the data active means inhibition above about 30%;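 further: 0% = vehicle wells and 100% = reference inhibitor control wells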
PrPC surface inh – cell surface PrPC inhibition, primary TR-FRET screen; AID 720596; 370,000 tested, 0.43% active; P04156; TR-FRET read-out; inhibition, % at 13.8 µM; in the data active means inhibition above about 24%; further: 0% = median of the test wells and 100% = reference compound wells
FBA Mtb inh – inhibits M. tuberculosis FBA enzyme; P9WQA3; inhibition, % at 1 µM; 360,000 tested, 2.3% active; purified M. tuberculosis FBA, fluorescence read-out;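 further: 0% = vehicle and 100% = reference inhibitor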
Target sequence (P9WQA3 whole entry, looked up): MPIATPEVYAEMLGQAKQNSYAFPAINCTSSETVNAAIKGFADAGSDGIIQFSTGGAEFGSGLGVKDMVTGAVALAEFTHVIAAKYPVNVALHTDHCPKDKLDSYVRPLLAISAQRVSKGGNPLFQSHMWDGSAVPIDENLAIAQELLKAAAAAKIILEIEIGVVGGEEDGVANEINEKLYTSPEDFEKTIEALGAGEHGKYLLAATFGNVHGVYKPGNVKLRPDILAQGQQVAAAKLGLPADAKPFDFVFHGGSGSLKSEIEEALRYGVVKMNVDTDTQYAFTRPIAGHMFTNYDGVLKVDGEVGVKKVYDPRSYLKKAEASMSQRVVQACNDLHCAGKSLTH
GDH-TPI counter-1 – GDH-TPI coupled enzyme inhibition counter-screen; inhibition, % at 4.8 µM; 360,000 tested, 1.2% active; AID 588335; GDH-TPI coupled enzyme counterscreen, NADH absorbance; in the data active means inhibition above about 30%;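 further: 0% = DMSO wells and 100% = wells lacking the enzyme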
BJeLR lethal – kills HRASV12-expressing BJeLR cells | BJeLR (HRASV12) viability, CellTiter-Glo ATP luminescence, 48 h | inhibition, % (no concentration beside the values) | 300,000 tested, 0.17% active | AID 1554; in the data active means inhibition above about 50%
Mtb FBA confirm – Mtb FBA inhibition, confirmed; shares compounds with FBA Mtb inh; purified M. tuberculosis FBA, fluorescence read-out; inhibition, % at 1 µM; 5,600 tested, 78% active;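 further: 0% = vehicle wells and 100% = reference inhibitor wells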
GDH-TPI counter-2 – GDH-TPI inhibition counter-screen for FBA inhibitors; shares compounds with FBA Mtb inh; GDH-TPI coupled enzyme counterscreen, fluorescence; 5,600 tested, 81% active; AID 652141; inhibition, % at 1 µM; in the data active means inhibition above about 10%
* = called active by the depositor; i = inactive; / = no result shown; + = active, no number. Hits are enriched below; roughly 4.2% of the tested compounds scored in any of these assays. Unless noted, no stated cut-off is given here; in the data, active means inhibition above about 27%; inactive means the rest.

SMILES	RecA intein inh	PrPC surface inh	FBA Mtb inh	GDH-TPI counter-1	BJeLR lethal	Mtb FBA confirm	GDH-TPI counter-2
Cc1cccc(-c2cccc3c4c([nH]c23)[C@@H]2C[C@H](N(C)C(=O)NC3CCCCC3)[C@H]([C@H](C)O)C(=O)N2CC4)c1	/	-2.2	/	/	/	/	/
CCC(C)CNC(=O)c1oc(=O)c2ccccc2c1-c1ccc(C)cc1 (stereo not given)	/	7.3	/	/	/	/	/
C/C=C(\C)C(=O)O[C@@H]([C@H](O)c1cc2ccc(=O)oc2cc1OC)C(C)(C)O	/	-0.7	38.5*	17.9	/	42.0*	22.6*
CCC(NC(=O)c1ccc2c(c1)c(C)c(C)n2Cc1ccc(-c2ccccc2C#N)cc1)c1ccccc1 (stereo not given)	/	0.8	/	/	/	/	/
CCCCOC(=O)Nc1ccc2c(C)cc(=O)oc2c1	0.2	2.0	83.8*	16.5	1.1	6.8	2.4
CCN(CC)C(=O)COc1cc(C)cc2oc(=O)c3c(c12)CCCC3	1.8	-5.1	80.9*	12.9	-1.3	60.7*	42.6*
Cc1nc(NCCCO)c(C#N)c2c1COC(C)(C)C2	-0.8	-1.7	73.6*	5.5	-5.6	112.5*	86.0*
Cc1ccc(C2Nc3ccccc3C(=O)N2CCCN2CCOCC2)cc1 (stereo not given)	-2.4	0.0	58.7*	5.4	-0.3	102.0*	108.0*
Cc1ccc(-c2cn3c(n2)CCCC3)cc1	0.0	-4.7	37.9*	-5.5	3.5	+	158.9*
NC(=O)[C@@H]1CCCN1C(=O)[C@H]1O[C@@H](n2ccc(N)nc2=O)[C@H](O)[C@@H]1O	/	-6.7	/	/	/	/	/
COc1cc(/C=N/n2cc(-c3ccccc3)[nH]c2=S)cc(OC)c1O	-8.0	-0.1	42.9*	26.2	-11.8	79.9*	64.0*
CC(C)C[C@H]1COc2cc(N3CCCC3)ccc2S(=O)(=O)N1C	/	11.8	/	/	/	/	/
CCN(CC)CCNS(=O)(=O)c1ccc2c3c(cccc13)C(=O)N2	-200.8	-18.4	54.0*	8.6	-8.2	61.2*	59.9*
N#CC1(C#N)C(c2ccccc2)OC23CCCCC2C1(C#N)C(=N)O3 (stereo not given)	-311.4	1.2	75.2*	0.0	4.2	58.0*	64.0*
COC(=O)c1oc2ccc(Cl)cc2c1N	-1.5	-4.4	67.3*	15.0	3.2	6.8	1.6
CC1CC(C)CN(c2oc(-c3ccccc3F)nc2C#N)C1 (stereo not given)	-3.4	-5.2	59.6*	9.5	-3.8	101.1*	77.5*
COc1ccccc1/C=C/C=N/NC(=O)Cc1cccn1C	-0.2	-8.1	77.8*	50.9*	-1.5	+	+
COC(=O)C1(C)CCc2c(ccc3ccccc23)C1=O (stereo not given)	/	4.5	34.8*	/	/	56.4*	47.5*
O=C(Nc1ccccc1)c1cc2ccccc2o1	1.6	0.0	-3.8	6.1	30.3	/	/
CC1(C)CC(=O)C=C(c2ccc3ccccc3c2)C1	/	-9.3	39.6*	15.6	/	-0.5	-4.5
O=C(N[C@H](Cc1ccccc1)C(=O)N(CCC1=CCCCC1)CC1CC1)[C@H]1O[C@@H](n2ccc(=O)[nH]c2=O)[C@H](O)[C@@H]1O	/	6.7	/	/	/	/	/
COCc1cc(=O)n2[nH]c(-c3ccc(C)cc3)cc2n1	0.5	2.7	35.0*	2.8	-5.9	152.4*	107.6*
FC(F)(F)c1ccc(-c2n[nH]c(=S)o2)nc1	0.6	-4.6	-3.3	2.6	5.1	/	/
CCCCOCCCNC(=O)C[C@H]1C(=O)N(Cc2ccc(OC)cc2)C2=CCCCC[C@@]21C(=O)OC	/	-8.5	/	/	/	/	/
OC1(Cc2ccccc2)CCN(c2ncnc3sccc23)CC1	/	20.3	/	/	/	/	/
SMILES	RecA intein inh	PrPC surface inh	FBA Mtb inh	GDH-TPI counter-1	BJeLR lethal	Mtb FBA confirm	GDH-TPI counter-2
N#Cc1cccc(NC(=O)OC2CC3CC2[C@H]2CCCCN2C3)c1 (stereo not given in full)	/	5.3	/	/	/	/	/
COC(=O)[C@]12C[C@H](CC(=O)NCc3ccc(OC)c(OC)c3)C(=O)N(Cc3ccccc3)C1=C[C@H](COCc1ccccc1)O[C@@H]2C	/	-2.6	/	/	/	/	/
COCCCN1C(=O)[C@H](CC(=O)NCc2ccc(C)o2)[C@]2(C(=O)OC)CCCCC=C12	/	-4.5	/	/	/	/	/
Cc1ccn2c(NC3CCCC3)c(-c3ccncc3)nc2c1	-4.9	-3.1	0.6	22.5	-6.5	/	/
COc1ccc(/C=C2\SC(N)=NC2=O)cc1	-0.7	-9.3	1.4	30.0	-0.4	/	/
O=C(Cc1cccc2ccccc12)Nc1ccc(O)cc1C(=O)O	-27.5	1.7	32.4*	4.3	19.9	3.8	1.2
N#Cc1nnn2c1nc(N)c1c(F)cccc12	-0.5	-4.0	32.4*	2.9	4.8	170.0*	143.4*
COc1ccc(-n2c(COc3ccc(Cl)cc3)nnc2SCC(=O)Nc2ccc(Oc3ccccc3)cc2)cc1	/	-6.2	/	/	/	/	/
COc1ccccc1CC(=O)Nc1ccc2c(C)cc(=O)oc2c1	-5.6	-5.3	36.6*	22.3	0.3	100.8*	81.9*
CCC(CO)Nc1ncnc2c1cnn2-c1ccc(OC)cc1 (stereo not given)	0.3	-3.4	30.4*	-3.4	4.3	63.0*	51.7*
CC(=O)NC(c1cccs1)c1cc(Cl)c2ccccc2c1O (stereo not given)	/	-5.7	35.9*	15.5	/	83.8*	58.3*
Cc1c(N=C2C=C(Br)C(=O)C(Br)=C2)c(=O)n(-c2ccccc2)n1C	/	-17.4	-4.8	-1.6	/	/	/
Cc1cccc(Cn2cc(COC(=O)N3CCCC3)nn2)c1	/	-1.3	/	/	/	/	/
Cc1cccc(C)c1-n1nnnc1C1c2ccccc2OCC(=O)N1Cc1ccc(F)cc1 (stereo not given)	/	10.5	/	/	/	/	/
Cc1nc2c(c(=O)c3ccccc3n2C)c(=O)n1C1CCCCCC1	5.2	10.1	37.1*	16.1	-0.9	45.4*	45.8*
CC(C)c1ccc(-n2nc3ccc(N)cc3n2)cc1	-4.0	-5.1	71.1*	3.1	2.5	100.6*	67.1*
CCC(NC(=O)c1ccc2c(ccn2Cc2cccc(-c3ccc(C(=O)O)cc3)c2)c1)c1ccccc1 (stereo not given)	/	-2.2	/	/	/	/	/
N#Cc1c(-c2ccco2)cc(-c2ccccc2)[nH]c1=O	-14.9	-3.3	77.8*	14.7	11.2	79.9*	67.9*
CCCCN(C)C(=O)c1cc2cc3cc(OC)ccc3nc2o1	-2.1	-18.9	73.7*	9.3	-9.5	166.4*	126.6*
Cc1ccc(-c2ccc(C(=O)NCc3ccccc3)o2)c2ccccc12	3.0	-2.9	61.0*	11.2	-5.3	119.8*	74.4*
Cc1cc(OCC(=O)OC(C)(C)C)c2c3c(c(=O)oc2c1)CCC3	-4.7	-3.6	2.1	3.7	-5.2	/	/
COc1cc2ccnc(Cc3cccc(OC)c3OC)c2cc1OC	6.4	17.9	2.6	7.3	15.0	/	/
